# Assay results: the supplement of paper PMC4022240
# ± gives the standard deviation.
# T1: HaloTag-ATRX ADD domain (163-292)
# T1 chain: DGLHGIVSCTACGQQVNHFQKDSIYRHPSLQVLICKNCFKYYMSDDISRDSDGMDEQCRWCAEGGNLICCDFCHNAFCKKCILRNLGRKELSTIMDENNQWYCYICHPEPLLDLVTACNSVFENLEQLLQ
# How the values were obtained:
# Test in all cases: peptide microarray binding signal (635 nm), min-max normalized on array (fraction of array maximum); higher = stronger binding
# Details in all cases: peptide region: H3 112-124
# [1] = target: T1, HaloTag-ATRX ADD domain (163-292)
# Outline: (§1)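 Histone 13-mer peptide–cellulose conjugates were printed in triplicate on nitrocellulose with a Cy3 tracer, then blocked overnight at 4°C. Arrays were probed for 1 h at 4°C with biotin-labelled HaloTag reader fusions (10 nM to 1 μM) plus streptavidin-Alexa Fluor 647, or with rabbit histone antibodies (1:10,000 to 1:2,000) plus anti-rabbit Alexa 647. An Axon GenePix 4000B scanned 635 nm for signal and 532 nm for misprints. Binding signal is the triplicate-spot mean intensity, min-max scaled per library.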
# [2] = target: HaloTag-ING2 PHD (mouse Ing2 200-280)
# Outline: as §1
# [3] = target: anti-H3K4me3 antibody ab8580
# Outline: as §1
# [4] = target: anti-H3K9me3 antibody ab8898
# Outline: as §1
# [5] = peptide modifications: H3K115ac H3R116me2a, binder concentration: 1:2,000 dilution
# [6] = peptide modifications: H3K115ac H3R116me2a, binder concentration: 1:10,000 dilution
# [7] = peptide modifications: H3K115ac H3R116me2s, binder concentration: 1:2,000 dilution
# [8] = peptide modifications: H3K115ac H3R116me2s, binder concentration: 1:10,000 dilution
# [9] = peptide modifications: H3K115ac, binder concentration: 1:2,000 dilution
# [10] = peptide modifications: H3K115ac, binder concentration: 1:10,000 dilution
# [11] = peptide modifications: H3K115me1, binder concentration: 1:2,000 dilution
# [12] = peptide modifications: H3K115me1, binder concentration: 1:10,000 dilution
# [13] = peptide modifications: H3K115me1 H3K122ac, binder concentration: 1:2,000 dilution
# [14] = peptide modifications: H3K115me1 H3K122ac, binder concentration: 1:10,000 dilution
# [15] = peptide modifications: H3K115me1 H3K122me1, binder concentration: 1:2,000 dilution
# [16] = peptide modifications: H3K115me1 H3K122me1, binder concentration: 1:10,000 dilution
# [17] = peptide modifications: H3K115me1 H3K122me2, binder concentration: 1:2,000 dilution
# [18] = peptide modifications: H3K115me1 H3K122me2, binder concentration: 1:10,000 dilution
# [19] = peptide modifications: H3K115me1 H3K122me3, binder concentration: 1:2,000 dilution
# [20] = peptide modifications: H3K115me1 H3K122me3, binder concentration: 1:10,000 dilution
# [21] = peptide modifications: H3K115me1 H3R116cit, binder concentration: 1:2,000 dilution
# [22] = peptide modifications: H3K115me1 H3R116cit, binder concentration: 1:10,000 dilution
# [23] = peptide modifications: H3K115me1 H3R116me1, binder concentration: 1:2,000 dilution
# [24] = peptide modifications: H3K115me1 H3R116me1, binder concentration: 1:10,000 dilution
binder,measurement,setting,value
IHAKRVTIMPKDI [H3 112-124 I H A Kac Rme2a V T I M P K D I],peptide microarray binding signal,"[1]; peptide modifications: H3K115ac H3R116me2a, binder concentration: 50 nM",0.00787 ± 0.00018
same,peptide microarray binding signal,"[1]; peptide modifications: H3K115ac H3R116me2a, binder concentration: 500 nM",0.0159 ± 0.00051
same,peptide microarray binding signal,"[2]; peptide modifications: H3K115ac H3R116me2a, binder concentration: 10 nM",0.0239 ± 0.00027
same,peptide microarray binding signal,"[2]; peptide modifications: H3K115ac H3R116me2a, binder concentration: 100 nM",0.0365 ± 0.0046
same,peptide microarray binding signal,[3]; [5],0.00423 ± 0.00017
same,peptide microarray binding signal,[3]; [6],0.00394 ± 0.00014
same,peptide microarray binding signal,[4]; [5],0.00278 ± 0.00019
same,peptide microarray binding signal,[4]; [6],0.00306 ± 0.0002
IHAKRVTIMPKDI [H3 112-124 I H A Kac Rme2s V T I M P K D I],peptide microarray binding signal,"[1]; peptide modifications: H3K115ac H3R116me2s, binder concentration: 50 nM",0.005956 ± 4.1e-05
same,peptide microarray binding signal,"[1]; peptide modifications: H3K115ac H3R116me2s, binder concentration: 500 nM",0.0125 ± 0.0017
same,peptide microarray binding signal,"[2]; peptide modifications: H3K115ac H3R116me2s, binder concentration: 10 nM",0.0167 ± 0.0042
same,peptide microarray binding signal,"[2]; peptide modifications: H3K115ac H3R116me2s, binder concentration: 100 nM",0.0203 ± 0.0028
same,peptide microarray binding signal,[3]; [7],0.00436 ± 0.00063
same,peptide microarray binding signal,[3]; [8],0.00576 ± 0.00047
same,peptide microarray binding signal,[4]; [7],0.00375 ± 0.00054
same,peptide microarray binding signal,[4]; [8],0.00398 ± 0.00024
IHAKRVTIMPKDI [H3 112-124 I H A Kac R V T I M P K D I],peptide microarray binding signal,"[1]; peptide modifications: H3K115ac, binder concentration: 50 nM",0.0131 ± 0.00019
same,peptide microarray binding signal,"[1]; peptide modifications: H3K115ac, binder concentration: 500 nM",0.0422 ± 0.0053
same,peptide microarray binding signal,"[2]; peptide modifications: H3K115ac, binder concentration: 10 nM",0.0158 ± 0.0028
same,peptide microarray binding signal,"[2]; peptide modifications: H3K115ac, binder concentration: 100 nM",0.0152 ± 0.00051
same,peptide microarray binding signal,[3]; [9],0.00323 ± 0.00038
same,peptide microarray binding signal,[3]; [10],0.00228 ± 0.00013
same,peptide microarray binding signal,[4]; [9],0.00832 ± 0.00014
same,peptide microarray binding signal,[4]; [10],0.00329 ± 0.00029
IHAKRVTIMPKDI [H3 112-124 I H A Kme R V T I M P K D I],peptide microarray binding signal,"[1]; peptide modifications: H3K115me1, binder concentration: 50 nM",0.00774 ± 0.00015
same,peptide microarray binding signal,"[1]; peptide modifications: H3K115me1, binder concentration: 500 nM",0.0198 ± 0.0023
same,peptide microarray binding signal,"[2]; peptide modifications: H3K115me1, binder concentration: 10 nM",0.00668 ± 0.00016
same,peptide microarray binding signal,"[2]; peptide modifications: H3K115me1, binder concentration: 100 nM",0.0314 ± 0.0099
same,peptide microarray binding signal,[3]; [11],0.00168 ± 0.00023
same,peptide microarray binding signal,[3]; [12],0.001997 ± 1.8e-05
same,peptide microarray binding signal,[4]; [11],0.0034 ± 0.00038
same,peptide microarray binding signal,[4]; [12],0.00236 ± 0.00015
IHAKRVTIMPKDI [H3 112-124 I H A Kme R V T I M P Kac D I],peptide microarray binding signal,"[1]; peptide modifications: H3K115me1 H3K122ac, binder concentration: 50 nM",0.00345 ± 6.5e-05
same,peptide microarray binding signal,"[1]; peptide modifications: H3K115me1 H3K122ac, binder concentration: 500 nM",0.0061 ± 0.00013
same,peptide microarray binding signal,"[2]; peptide modifications: H3K115me1 H3K122ac, binder concentration: 10 nM",0.00746 ± 0.00035
same,peptide microarray binding signal,"[2]; peptide modifications: H3K115me1 H3K122ac, binder concentration: 100 nM",0.0111 ± 0.00029
same,peptide microarray binding signal,[3]; [13],0.00249 ± 0.0011
same,peptide microarray binding signal,[3]; [14],0.001484 ± 1.4e-05
same,peptide microarray binding signal,[4]; [13],0.000997 ± 1.4e-05
same,peptide microarray binding signal,[4]; [14],0.00104 ± 2.8e-05
IHAKRVTIMPKDI [H3 112-124 I H A Kme R V T I M P Kme D I],peptide microarray binding signal,"[1]; peptide modifications: H3K115me1 H3K122me1, binder concentration: 50 nM",0.00511 ± 9.8e-05
same,peptide microarray binding signal,"[1]; peptide modifications: H3K115me1 H3K122me1, binder concentration: 500 nM",0.0109 ± 9.7e-05
same,peptide microarray binding signal,"[2]; peptide modifications: H3K115me1 H3K122me1, binder concentration: 10 nM",0.0179 ± 0.0021
same,peptide microarray binding signal,"[2]; peptide modifications: H3K115me1 H3K122me1, binder concentration: 100 nM",0.0298 ± 0.0035
same,peptide microarray binding signal,[3]; [15],0.00187 ± 0.00022
same,peptide microarray binding signal,[3]; [16],0.00234 ± 0.00015
same,peptide microarray binding signal,[4]; [15],0.00121 ± 5.5e-05
same,peptide microarray binding signal,[4]; [16],0.00115
IHAKRVTIMPKDI [H3 112-124 I H A Kme R V T I M P Kme2 D I],peptide microarray binding signal,"[1]; peptide modifications: H3K115me1 H3K122me2, binder concentration: 50 nM",0.00423 ± 4.3e-05
same,peptide microarray binding signal,"[1]; peptide modifications: H3K115me1 H3K122me2, binder concentration: 500 nM",0.00881 ± 0.00019
same,peptide microarray binding signal,"[2]; peptide modifications: H3K115me1 H3K122me2, binder concentration: 10 nM",0.0148 ± 0.0012
same,peptide microarray binding signal,"[2]; peptide modifications: H3K115me1 H3K122me2, binder concentration: 100 nM",0.0263 ± 0.0033
same,peptide microarray binding signal,[3]; [17],0.0016 ± 6.6e-05
same,peptide microarray binding signal,[3]; [18],0.001826 ± 1.7e-05
same,peptide microarray binding signal,[4]; [17],0.00125 ± 6.5e-05
same,peptide microarray binding signal,[4]; [18],0.00133 ± 2.3e-05
IHAKRVTIMPKDI [H3 112-124 I H A Kme R V T I M P Kme3 D I],peptide microarray binding signal,"[1]; peptide modifications: H3K115me1 H3K122me3, binder concentration: 50 nM",0.00583 ± 0.00011
same,peptide microarray binding signal,"[1]; peptide modifications: H3K115me1 H3K122me3, binder concentration: 500 nM",0.0149 ± 0.00053
same,peptide microarray binding signal,"[2]; peptide modifications: H3K115me1 H3K122me3, binder concentration: 10 nM",0.0251 ± 0.0019
same,peptide microarray binding signal,"[2]; peptide modifications: H3K115me1 H3K122me3, binder concentration: 100 nM",0.0482 ± 0.004
same,peptide microarray binding signal,[3]; [19],0.00627 ± 0.0014
same,peptide microarray binding signal,[3]; [20],0.00548 ± 0.00038
same,peptide microarray binding signal,[4]; [19],0.0268 ± 0.0058
same,peptide microarray binding signal,[4]; [20],0.0121 ± 0.00038
IHAKRVTIMPKDI [H3 112-124 I H A Kme Rcit V T I M P K D I],peptide microarray binding signal,"[1]; peptide modifications: H3K115me1 H3R116cit, binder concentration: 50 nM",0.00947 ± 0.0002
same,peptide microarray binding signal,"[1]; peptide modifications: H3K115me1 H3R116cit, binder concentration: 500 nM",0.0238 ± 0.00041
same,peptide microarray binding signal,"[2]; peptide modifications: H3K115me1 H3R116cit, binder concentration: 10 nM",0.0192 ± 0.00041
same,peptide microarray binding signal,"[2]; peptide modifications: H3K115me1 H3R116cit, binder concentration: 100 nM",0.037 ± 0.0012
same,peptide microarray binding signal,[3]; [21],0.00225 ± 5.2e-05
same,peptide microarray binding signal,[3]; [22],0.00434 ± 0.00036
same,peptide microarray binding signal,[4]; [21],0.00249 ± 6.3e-05
same,peptide microarray binding signal,[4]; [22],0.00248 ± 5.9e-05
IHAKRVTIMPKDI [H3 112-124 I H A Kme Rme V T I M P K D I],peptide microarray binding signal,"[1]; peptide modifications: H3K115me1 H3R116me1, binder concentration: 50 nM",0.0108 ± 0.00023
same,peptide microarray binding signal,"[1]; peptide modifications: H3K115me1 H3R116me1, binder concentration: 500 nM",0.0356 ± 0.0019
same,peptide microarray binding signal,"[2]; peptide modifications: H3K115me1 H3R116me1, binder concentration: 10 nM",0.0466 ± 0.0022
same,peptide microarray binding signal,"[2]; peptide modifications: H3K115me1 H3R116me1, binder concentration: 100 nM",0.0304 ± 0.0046
same,peptide microarray binding signal,[3]; [23],0.00891 ± 0.0021
same,peptide microarray binding signal,[3]; [24],0.00593 ± 0.0011
same,peptide microarray binding signal,[4]; [23],0.00746 ± 0.0012
same,peptide microarray binding signal,[4]; [24],0.00646 ± 0.00037
